# G9a inh = blocks human histone lysine methyltransferase G9a; Potency, µM (top dose mostly 102 µM), for inactives: top-dose activity, negative = inhibition, most hits filed as inhibitors; G9a H3K9 monomethylation, AlphaScreen, 2 h; hit rate 8.8% among 350,000; Q96KQ7; AID 504332; note: potency is the fitted concentration of half-maximal effect; % is set by controls: 0 for no effect and ±100 for the full control effect; nearly all actives have a fitted effect of over 75% in size
#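 Compounds were preincubated with 20 nM G9a for 15 min, after which biotinylated H3K9 peptide (500 nM) and SAM (20 uM) started a 2 h room-temperature reaction. Monomethylated product was quantified by antibody-based AlphaScreen chemiluminescence.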
# CtBP-E1A inh = CtBP/E1A binding inhibition; AlphaScreen GST-E1A/His-CtBP binding, 1536-well; stronger effect = lower value; activity change, % (no concentration beside the values); hit rate 0.49% among 340,000; in the data active = activity change below about -65%; inconclusive = mostly about -30% to -63%; note: % is set by controls: 0 for no effect and ±100 for the full control effect
#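 Steps: dispense buffer (Tris pH 8.0, NaCl 300 mM, TCEP 1 mM, BSA, Tween 20); add 5X protein mix (GST-E1A, His-CtBP, 125 nM each); pin 23 nL compound; 2 h at 37 °C, dark; add 5X beads (50 ug/mL); 1 h; read.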
# BAZ2B block = blocks human BAZ2B | Q9UIF8 | AlphaScreen BAZ2B-H3K14Ac peptide displacement | Potency, µM (top dose mostly 114 µM), without a hit: at the top dose activity change, negative = inhibition, most hits filed as inhibitors | hit rate 4.4% among 360,000; note: potency is the fitted concentration of half-maximal effect; % is set by controls: 0 for no effect and ±100 for the full control effect; nearly all actives have a fitted effect of over 60% in size
#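 Protein-peptide AlphaScreen: BAZ2B 50 nM, b-H3K14Ac 50 nM, 1x PBS pH 7.4 + 0.01% Tween-20. Preincubation 30 min RT; cpd 30 min RT (top 110 uM); beads 20 min RT, light-protected.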
# Six1-Eya2 blk = blocks human Six1 binding to Eya2; Q15475+O00167; AlphaScreen GST-Six1/His-Eya2 binding, biochemical; stronger effect = lower value; activity change, % (no concentration beside the values); hit rate 0.56% among 360,000; AID 651725; in the data active = activity change below about -65%; inconclusive = mostly about -30% to -63%; note: % is set by controls: 0 for no effect and ±100 for the full control effect
# Target sequence (O00167 whole entry, looked up): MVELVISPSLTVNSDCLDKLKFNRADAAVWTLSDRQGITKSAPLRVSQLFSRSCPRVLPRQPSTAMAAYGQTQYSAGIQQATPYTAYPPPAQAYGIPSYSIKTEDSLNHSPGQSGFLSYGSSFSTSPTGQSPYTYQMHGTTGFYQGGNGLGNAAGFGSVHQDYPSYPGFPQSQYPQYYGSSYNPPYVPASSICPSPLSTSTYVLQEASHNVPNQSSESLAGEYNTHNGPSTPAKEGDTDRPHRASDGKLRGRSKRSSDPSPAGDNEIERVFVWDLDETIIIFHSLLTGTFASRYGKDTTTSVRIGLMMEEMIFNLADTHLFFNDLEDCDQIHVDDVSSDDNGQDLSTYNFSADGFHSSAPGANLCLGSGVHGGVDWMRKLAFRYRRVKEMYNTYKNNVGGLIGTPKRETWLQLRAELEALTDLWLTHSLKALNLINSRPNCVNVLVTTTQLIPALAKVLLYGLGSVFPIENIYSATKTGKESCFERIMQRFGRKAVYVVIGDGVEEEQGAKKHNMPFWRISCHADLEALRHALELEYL
# Target sequence (Q15475 whole entry, looked up): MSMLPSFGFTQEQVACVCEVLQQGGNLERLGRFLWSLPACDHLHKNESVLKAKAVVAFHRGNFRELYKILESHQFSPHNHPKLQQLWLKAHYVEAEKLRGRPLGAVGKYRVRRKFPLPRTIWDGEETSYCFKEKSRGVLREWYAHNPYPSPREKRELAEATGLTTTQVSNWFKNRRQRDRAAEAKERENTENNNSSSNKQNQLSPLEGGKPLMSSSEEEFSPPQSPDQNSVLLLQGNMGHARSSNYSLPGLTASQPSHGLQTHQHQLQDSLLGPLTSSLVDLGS
#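 GST-Six1 + His-Eya2 (5X stock: 250/500 nM); Tris pH 8.0, 300 mM NaCl, 0.05% BSA, 0.02% Tween 20; GSH donor/Ni acceptor beads; 1 h 37 °C dark; AlphaScreen readout.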
# JMJD2A Tudor inh = blocks the human JMJD2A Tudor domain; O75164; AID 504339; hit rate 4.4% among 390,000; Potency, µM (top dose mostly 114 µM), inactives show top-dose activity change, negative = inhibition, actives largely listed as inhibitors; AlphaScreen JMJD2A-Tudor / H3K4me3 peptide binding; note: potency is the fitted concentration of half-maximal effect; % is set by controls: 0 for no effect and ±100 for the full control effect; nearly all actives have a fitted effect of over 50% in size
# HP1b binding inh = HP1-beta chromodomain-methylated histone interaction inhibition. Potency, µM (highest dose often 114 µM), inactives show top-dose activity change, negative = inhibition, usual class: inhibitors. AlphaScreen HP1-beta / biotin-H3K9me3 peptide binding. P83916. AID 540317. hit rate 0.56% among 390,000; note: potency is the fitted concentration of half-maximal effect; nearly all actives have a fitted effect of over 70% in size
#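 HP1-beta protein (50 nM final) preincubated 30 min at room temperature with biotinylated H3(1-18)K9me3 peptide (50 nM) in PBS pH 7.4, 0.01% Tween-20, then compound added for 30 min. AlphaScreen streptavidin donor/nickel chelate acceptor beads (10 ug/mL final), 30 min dark, luminescence read.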
# Starred values were filed as active, the others as inactive; ? = inconclusive; / = not tested or not shown; [ ] = another dose, or the depositor's remark. This is a sample that favours compounds with a hit; in the whole collection about 10% have one here. Unless noted, calls come from the whole dose curve; as a rule, active = well fitted inhibition curve with a large enough effect; inconclusive = small, poorly fitted or top-dose-only effect; inactive = no such curve, though single readings can be large or run the other way.
SMILES,G9a inh,CtBP-E1A inh,BAZ2B block,Six1-Eya2 blk,JMJD2A Tudor inh,HP1b binding inh
COC(=O)N/N=C/c1ccc(OC(=O)/C=C/c2ccco2)cc1,/,-71*,71µM*,?,?,-21%
C=CCn1c(COc2ccc(Cl)cc2)nnc1SCc1ccc(C#N)cc1,28µM*,10,3%,-2,?,59%
C/C(=N\NC(N)=O)c1ccc(-n2ccnc2)cc1,20%[12.7 µM],1,-9%,-5,-4%,28%
COc1ccc(Nc2c(-c3ccc(F)cc3)nc3nc(C)cc(C)n23)cc1,/,-2,/,-12,/,/
CC(=O)c1ccc(NC(=O)C2CCCN(S(=O)(=O)c3cn(C)cn3)C2)cc1 (stereo not given),-3%[12.7 µM],/,-18%,/,11%,37%
Cc1ccccc1NS(=O)(=O)c1ccc(F)cc1,7%[59 µM],6,2%,4,-8%,37%
CC1(C)CC(=O)C=C(N2CCNCC2)C1,21%[59 µM],-17,29%,8,-14%,7%
COc1cc(-c2n[nH]c(=S)n2C(C)c2ccccc2)cc(OC)c1OC (stereo not given),/,-3,-1%,-1,13µM*,32%
O=C(COc1ccc(Cl)cc1)NNC(=S)NCc1ccccc1,32µM*,-14,25%,8,-16%,16%
COC(=O)c1ccc(NC(=O)CN(c2cccc(C(F)(F)F)c2)S(C)(=O)=O)cc1,7%[59 µM],/,-13%,/,-6%,60%
O=C(Nc1ccc(Br)cn1)c1coc(=O)c(Br)c1,50µM*,1,?,-16,-7%,13%
COc1ccc(CCNCC(O)COc2ccc(Cl)cc2)cc1OC (stereo not given),19%[59 µM],-6,-17%,-1,-24%,21%
Cc1ccc2c(=O)cc(C(=O)Nc3ccc(S(=O)(=O)N(C)Cc4ccccc4)cc3)oc2c1C,?,/,16%,/,-14%,65%
CCOc1ccc(C2C(C(=O)c3ccco3)=C(O)C(=O)N2CCCn2ccnc2)cc1OC (stereo not given),/,-1,50µM*,1,-26%,19%
O=S(=O)(NCC(c1cccnc1)N1CCN(c2ccc(F)cc2)CC1)c1cc(F)ccc1F (stereo not given),/,-2,/,-2,?,11%
Cc1cc(C)nc(NCC(O)COc2ccccc2C)n1 (stereo not given),45µM*,6,0%,1,-4%,26%
CC(Oc1ccccc1)C(=O)NC1=NCCS1 (stereo not given),?,0,-28%,2,32µM*,18%
O=C(Cn1cnc2onc(-c3ccc(F)cc3)c2c1=O)N1CCN(c2ccccc2F)CC1,-4%[59 µM],/,2%[57.1 µM],/,-16%,21%
C=CCOc1ccc(/C(O)=C2/C(=O)C(=O)N(CCCN3CCOCC3)C2c2ccccc2)cc1 (stereo not given),/,-4,/,9,?,-7%
Cc1nc2sc3c(c2c(=O)o1)CCCC3,45µM*,-2,-31%,-6,-24%,15%
COc1cc(OC)c(C2CC(=O)N3CN(c4ccccc4)CSC3=C2C#N)cc1OC (stereo not given),3.2µM*,-1,25µM*,-7,5.6µM*,?
Cc1cc(=O)oc2cc(OCC(=O)Nc3nnc(C(C)C)s3)ccc12,45µM*,5,-9%,-2,-15%,16%
COc1ccccc1CN1CCC2(CC1)CCN(C(=O)c1ccncc1)CC2,-11%[12.7 µM],/,/,/,/,/
CCCN1CCN(CCCNC(=S)Nc2ccc3nc(N4CCN(CC)CC4)cc(C)c3c2)CC1,35µM*,3,-8%,-4,-1%,4%
CCCCc1ccc(-n2nc3cc(C)c(NC(=O)Cc4ccccc4)cc3n2)cc1,1.4µM*,/,?,/,50µM*,10%
CC(=O)NC(c1ccc(N(C)C)cc1)c1cc(Cl)c2cccnc2c1O (stereo not given),/,?,/,-81*,/,/
Cc1ccc(C(=O)NC(=S)Nc2ccccc2N2CCOCC2)cc1C,22µM*,0,?,0,?,?
CCCCC(=O)Nc1nc(C)c(-c2csc(Nc3ccccc3OC)n2)s1,?,-2,?,-5,?,19%
COc1ccc(-n2nc(C(=O)N3CCN(c4cccc(C(F)(F)F)c4)CC3)c3c4ccccc4n(C)c3c2=O)cc1Cl,19%[59 µM],/,/,/,-13%,50%
